Laboratory results as given in PMC12820563, “FoxP3 forms a head-to-head dimer in vivo and stabilizes its multimerization on adjacent microsatellites”.
Over roughly 16,000 sequences, “rpm ratio (pull-down/input)” has its median near 0.5; the highest 2% begin near 5.5. Only a selection was taken, and the highest values are over-represented in it overall.

What follows are sequences tested against T1, MBP-FoxP3dN (Mus musculus, UniProt Q99JB6 188-423) (assay: PD-seq (MBP pull-down with sequencing); 20 mM Tris-HCl pH 7.5, 100 mM NaCl, 1.5 mM MgCl2, 0.4 uM protein, 0.1 uM dsDNA library, 30 min, room temperature, amylose pull-down; high values mean tight binding). Details: protein: recombinant; tags: His6-MBP; chain copies: 2; dsDNA, one strand shown.
T1 sequence: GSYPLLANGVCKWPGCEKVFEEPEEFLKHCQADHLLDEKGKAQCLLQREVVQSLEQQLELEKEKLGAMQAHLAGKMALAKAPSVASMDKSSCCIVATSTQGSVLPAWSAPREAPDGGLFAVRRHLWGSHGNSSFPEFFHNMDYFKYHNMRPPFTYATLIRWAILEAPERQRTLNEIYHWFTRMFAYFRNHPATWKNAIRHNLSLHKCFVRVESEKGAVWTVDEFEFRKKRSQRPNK
Procedure, shortened: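 A fragment of mouse FoxP3 or FoxP1 without its N-terminus, carrying a His6-MBP tag and produced in E. coli, was combined at 0.4 µM with a 0.1 µM degenerate double-stranded DNA library filled in with Klenow. The mixture sat for 30 min at room temperature in Tris pH 7.5 buffer containing NaCl and MgCl2. Protein–DNA complexes were captured on amylose resin, washed three times, and the DNA was freed with proteinase K, barcoded by PCR and sequenced on Illumina. Binding is expressed as reads-per-million enrichment of pull-down over input, with replicates pooled.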

Compared with “GATGATTGTTCTCCCAGCTGATGAATTCCGCATTTCGAGTAAACAAATTTTCCTAATCTTTCTGTTCAAGCGCCATCTAC”, “GATGATTGTTCTCCCAGCTGATGAATTCCGCATCTCGAGTAAACAAATTTTCCTAATCTTTCTGTTCAAGCGCCATCTAC” is higher in binding signal: 6.33 RPM ratio (pull-down/input) for the first, 6.95 RPM ratio (pull-down/input) for the second.

Compared with “GATGATTGTTCTCCCAGCTGATGAATTCTCCGCATCGAGTAAACAAATTTTCCTAATCTTTCTGTTCAAGCGCCATCTAC”, “GATGATTGTTCTCCCAGCTGATGAATTAGACCAGTCGAGTAAACAAATTTTCCTAATCTTTCTGTTCAAGCGCCATCTAC” is lower in binding signal: 0.8 RPM ratio (pull-down/input) for the first, 0.233 RPM ratio (pull-down/input) for the second.

First: GATGATTGTTCTCCCAGCTGATGAATTTCTTGCGTCGAGTAAACAAATTTTCCTAATCTTTCTGTTCAAGCGCCATCTAC
Second: GATGATTGTTCTCCCAGCTGATGAATTCCTCGACTCGAGTAAACAAATTTTCCTAATCTTTCTGTTCAAGCGCCATCTAC
The binding signal of the first is higher: 0.535 RPM ratio (pull-down/input) for the first, 0.213 RPM ratio (pull-down/input) for the second.

First: GATGATTGTTCTCCCAGCTGATGAATTAACCGATTCGAGTAAACAAATTTTCCTAATCTTTCTGTTCAAGCGCCATCTAC
Second: GATGATTGTTCTCCCAGCTGATGAATTCGAGACATCGAGTAAACAAATTTTCCTAATCTTTCTGTTCAAGCGCCATCTAC
The binding signal of the first is lower: 0.251 RPM ratio (pull-down/input) for the first, 0.446 RPM ratio (pull-down/input) for the second.

Going from “GATGATTGTTCTCCCAGCTGATGAATTTTGCCCTTCGAGTAAACAAATTTTCCTAATCTTTCTGTTCAAGCGCCATCTAC” to “GATGATTGTTCTCCCAGCTGATGAATTGCGAGGGTCGAGTAAACAAATTTTCCTAATCTTTCTGTTCAAGCGCCATCTAC”, the binding signal falls from 1.57 RPM ratio (pull-down/input) to 0.611 RPM ratio (pull-down/input).

First: GATGATTGTTCTCCCAGCTGATGAATTTGGGTGTTCGAGTAAACAAATTTTCCTAATCTTTCTGTTCAAGCGCCATCTAC
Second: GATGATTGTTCTCCCAGCTGATGAATTACCGTTATCGAGTAAACAAATTTTCCTAATCTTTCTGTTCAAGCGCCATCTAC
The binding signal of the first is higher: 1.11 RPM ratio (pull-down/input) for the first, 0.764 RPM ratio (pull-down/input) for the second.

First: GATGATTGTTCTCCCAGCTGATGAATTGACTATGTCGAGTAAACAAATTTTCCTAATCTTTCTGTTCAAGCGCCATCTAC
Second: GATGATTGTTCTCCCAGCTGATGAATTTCCGCCTTCGAGTAAACAAATTTTCCTAATCTTTCTGTTCAAGCGCCATCTAC
The binding signal of the first is lower: 0.449 RPM ratio (pull-down/input) for the first, 3.28 RPM ratio (pull-down/input) for the second.

First: GATGATTGTTCTCCCAGCTGATGAATTCGCCGCATCGAGTAAACAAATTTTCCTAATCTTTCTGTTCAAGCGCCATCTAC
Second: GATGATTGTTCTCCCAGCTGATGAATTCCGCTGTTCGAGTAAACAAATTTTCCTAATCTTTCTGTTCAAGCGCCATCTAC
The binding signal of the first is lower: 0.966 RPM ratio (pull-down/input) for the first, 1.28 RPM ratio (pull-down/input) for the second.

Compared with “GATGATTGTTCTCCCAGCTGATGAATTTGCCGCATCGAGTAAACAAATTTTCCTAATCTTTCTGTTCAAGCGCCATCTAC”, “GATGATTGTTCTCCCAGCTGATGAATTCCCATTTTCGAGTAAACAAATTTTCCTAATCTTTCTGTTCAAGCGCCATCTAC” is lower in binding signal: 1.35 RPM ratio (pull-down/input) for the first, 0.336 RPM ratio (pull-down/input) for the second.

Going from “GATGATTGTTCTCCCAGCTGATGAATTTACCGCATCGAGTAAACAAATTTTCCTAATCTTTCTGTTCAAGCGCCATCTAC” to “GATGATTGTTCTCCCAGCTGATGAATTCCGCCATTCGAGTAAACAAATTTTCCTAATCTTTCTGTTCAAGCGCCATCTAC”, the binding signal rises from 1.17 RPM ratio (pull-down/input) to 5.49 RPM ratio (pull-down/input).

Going from “GATGATTGTTCTCCCAGCTGATGAATTACCGCATTCGAGTAAACAAATTTTCCTAATCTTTCTGTTCAAGCGCCATCTAC” to “GATGATTGTTCTCCCAGCTGATGAATTCCCGCCTTCGAGTAAACAAATTTTCCTAATCTTTCTGTTCAAGCGCCATCTAC”, the binding signal falls from 5.89 RPM ratio (pull-down/input) to 2.93 RPM ratio (pull-down/input).

Compared with “GATGATTGTTCTCCCAGCTGATGAATTACCCCATTCGAGTAAACAAATTTTCCTAATCTTTCTGTTCAAGCGCCATCTAC”, “GATGATTGTTCTCCCAGCTGATGAATTCCGCCTTTCGAGTAAACAAATTTTCCTAATCTTTCTGTTCAAGCGCCATCTAC” is higher in binding signal: 0.3 RPM ratio (pull-down/input) for the first, 5.55 RPM ratio (pull-down/input) for the second.

Going from “GATGATTGTTCTCCCAGCTGATGAATTGCCGCATTCGAGTAAACAAATTTTCCTAATCTTTCTGTTCAAGCGCCATCTAC” to “GATGATTGTTCTCCCAGCTGATGAATTACACAACTCGAGTAAACAAATTTTCCTAATCTTTCTGTTCAAGCGCCATCTAC”, the binding signal falls from 7.28 RPM ratio (pull-down/input) to 0.854 RPM ratio (pull-down/input).

First: GATGATTGTTCTCCCAGCTGATGAATTAATTCTGTCGAGTAAACAAATTTTCCTAATCTTTCTGTTCAAGCGCCATCTAC
Second: GATGATTGTTCTCCCAGCTGATGAATTCTGTTAATCGAGTAAACAAATTTTCCTAATCTTTCTGTTCAAGCGCCATCTAC
The binding signal of the first is lower: 0.249 RPM ratio (pull-down/input) for the first, 1.25 RPM ratio (pull-down/input) for the second.

First: GATGATTGTTCTCCCAGCTGATGAATTATCCTGCTCGAGTAAACAAATTTTCCTAATCTTTCTGTTCAAGCGCCATCTAC
Second: GATGATTGTTCTCCCAGCTGATGAATTACGTGGGTCGAGTAAACAAATTTTCCTAATCTTTCTGTTCAAGCGCCATCTAC
The binding signal of the first is lower: 0.234 RPM ratio (pull-down/input) for the first, 0.527 RPM ratio (pull-down/input) for the second.

Going from “GATGATTGTTCTCCCAGCTGATGAATTGGTCTCTTCGAGTAAACAAATTTTCCTAATCTTTCTGTTCAAGCGCCATCTAC” to “GATGATTGTTCTCCCAGCTGATGAATTCAGCAAATCGAGTAAACAAATTTTCCTAATCTTTCTGTTCAAGCGCCATCTAC”, the binding signal rises from 0.388 RPM ratio (pull-down/input) to 0.539 RPM ratio (pull-down/input).
